From PubChem BioAssay AID492956 (The Scripps Research Institute Molecular Screening Center, 2010)
The whole screen tested about 340,000 compounds, of which about 3,300 (0.97%) were called active. This is one part of a sample in which actives are shown more often than they occur. A number with no mark means an inactive call.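 The calls were made as follows: active = inhibition above the mean over all tested compounds plus 3 SD (cut at about 30% in these data); inactive = the rest.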

target: Platelet-activating factor acetylhydrolase 2, cytoplasmic (Homo sapiens) (UniProt Q99487); experiment: inhibition of cytoplasmic PAF acetylhydrolase 2 – biochemical, fluorescence polarization, human, primary screen (AID 492956); conditions: recombinant PAFAH2, FP-rhodamine activity probe, at 3.39 µM, active compounds read high;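 also: inhibitors block probe labeling of enzyme so polarization drops; 0% = enzyme with DMSO and 100% = wells lacking PAFAH2 protein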

Row | SMILES | inhibition
1 | Cc1cc(C)c(C#N)c(Nc2cccc(Br)c2)n1 | -4.25%
2 | C=CCC(NCCCO)c1cccc(OC)c1OC (centres undefined) | 5.85%
3 | O=c1ccc2c(-c3ccccc3S(=O)(=O)O)c3ccc(O)c(O)c3oc-2c1O | 74.3% (active)
4 | O=C(CSCc1c(Cl)cccc1Cl)NN1C(=O)c2ccccc2C1=O | 11.8%
5 | CC(=O)c1cccc(OCC(=O)OCC(=O)Nc2cc(S(=O)(=O)N3CCCCC3)ccc2C)c1 | 1.56%
6 | O=C(COC(=O)c1cc[n+]([O-])cc1)Nc1ccc(Cl)c(C(F)(F)F)c1 | -4.1%
7 | CCOC(=O)C1CCN(c2c(Nc3cc(C)cc(C)c3)c(=O)c2=O)CC1 | 7.85%
8 | O=C(c1c(F)cccc1F)N1CCN(c2ncc(Br)cn2)CC1 | 9.7%
9 | COc1ccc(SCc2noc(C(=O)NCC3CCCO3)c2C(=O)O)cc1 (centres undefined) | 0.7%
10 | COc1ccccc1/C=C/C(=O)OCC(=O)NC1CCCCCC1 | 93.2% (active)
11 | O=C(COC(=O)c1cccs1)Nc1ccccc1Cl | 73.2% (active)
12 | O=c1oc(-c2ccco2)nc2sc3c(c12)CCCCC3 | 46.4% (active)
13 | COc1ccc(NC(=O)COC(=O)c2ccc(NS(=O)(=O)/C=C/c3ccccc3)cc2)cc1 | 75.8% (active)
14 | CC1=NC2(CCCc3c2no[n+]3[O-])N(O)C1(C)C (centres undefined) | -4.68%
15 | O=C(Nc1ccc(-c2cscn2)cc1)C1CCCN(Cc2ccc(CO)o2)C1 (centres undefined) | -10.4%
16 | Cc1ccc(NC(=O)CN(C)S(=O)(=O)c2cnc[nH]2)cc1C | 4.95%
17 | O=C(CSc1n[nH]c(-c2cccnc2)n1)Nc1ccc(Cl)cc1 | -7.75%
18 | COc1ccccc1CNC(=O)COC(=O)c1cccs1 | 60.2% (active)
19 | O=C(NCc1cc(C(F)(F)F)cc(C(F)(F)F)c1)C1CC(c2cccc(F)c2)=NO1 (centres undefined) | 6.39%
20 | Cc1ccc(OCC(=O)N2CCN(S(=O)(=O)c3ccc(Cl)s3)CC2)cc1C | 6.03%
21 | Cc1cccc(/C(N)=N/OC(=O)c2ccccc2Cl)c1 | -5.1%
22 | O=c1[nH]n(-c2ccc([N+](=O)[O-])cc2)c(=O)c2ccccc12 | 32.5% (active)
23 | O=C(COC(=O)/C=C/c1ccc(OC(F)F)cc1)NC1CCCCC1 | 59.9% (active)

Row | SMILES | inhibition
24 | COc1ccc(Cc2nc3ccc(C(=O)N4CCC(N(C)C)C4)cc3o2)cc1 (centres undefined) | 1.02%
25 | CSc1ccc(-c2c(C#N)c(N)nc3c2c(C)nn3-c2ccccc2)cc1 | -18.9%
26 | c1ccc(CSc2nnc(-c3ccco3)c(-c3ccco3)n2)cc1 | 57% (active)
27 | COc1ccc(C(=O)C2CCCN(C(=O)c3cc4nc(C)cc(C)n4n3)C2)cc1F (centres undefined) | -3.28%
28 | COC(=O)c1cc(NC(=O)Cc2ccccc2[N+](=O)[O-])ccc1Cl | 0.54%
29 | CC(C)CNC(=O)COC(=O)/C=C/c1ccco1 | 69% (active)
30 | O=C(OCC(=O)c1cccs1)c1ccc([N+](=O)[O-])o1 | -2.46%
31 | CCCc1cc(=O)n2[nH]c(C)c(-c3ccc(Cl)cc3)c2n1 | 4.35%
32 | CC(CO)NCC12CC3CC(CC(C3)C1)C2 (centres undefined) | -2.32%
33 | O=C(OC1CCOC1=O)c1cccc(S(=O)(=O)Nc2ccc(F)cc2)c1 (centres undefined) | 9.72%
34 | COCCCNC(=O)c1c(F)c(F)c(F)c(F)c1F | -4.37%
35 | CC(C)c1nnc(NC(=O)COC(=O)/C=C/c2ccc([N+](=O)[O-])cc2)s1 | -1.12%
36 | Cc1ccc(NS(=O)(=O)c2cn(C)c(=O)n(C)c2=O)c(C)c1 | 1.4%
37 | Cc1ccc(NC(=S)Nc2ncccc2C)c(C)c1 | -4.32%
38 | COc1cccc(NC(=O)COC(=O)c2ccc3ccccc3n2)c1 | -5.69%
39 | COc1cc(/C=C/C(=O)OCC(=O)c2ccccc2)cc(OC)c1OC | 18%
40 | Oc1ccc2ccc3cccc[n+]3c2c1 | 9.81%
41 | CCOC(=O)C1CCCCN1Cc1ccc(OC)c(OC)c1OC (centres undefined) | -0.46%
42 | COc1ccc(-c2nc3c(s2)CCc2onc(-c4ccc(Br)cc4)c2-3)cc1 | -1.79%
43 | NC(=O)CSC1=Nc2ccccc2C2=NC(CCC(=O)NCc3ccc(F)cc3)C(=O)N12 (centres undefined) | 1.37%
44 | O=C(OCC(=O)N1CCN(c2ccccc2)CC1)c1ccc([N+](=O)[O-])s1 | 35.3% (active)
45 | CN1C(=O)[C@H]2[C@@H](/C=C/c3ccccc3)N3C(=O)CN(Cc4ccc(-c5ccccc5)cc4)C(=O)[C@@]3(C)[C@H]2C1=O | 6.34%
46 | S=c1nc2ccccc2c2nc(-c3cccnc3)[nH]n12 | 6.52%

Row | SMILES | inhibition
47 | COc1cccc(NC(=O)CN(C)C(=O)/C=C/c2cn(-c3ccccc3)nc2-c2cccs2)c1 | -54.5%
48 | Nc1c(C(=O)OCC(=O)Nc2ccc(OC(F)F)cc2)[nH]c(=O)[nH]c1=O | 5.59%
49 | O=C(OCc1nc2ccccc2[nH]1)C1CCCCC1 | 59.9% (active)
50 | COc1cc(C2C(C(=O)c3sc(C)nc3C)=C(O)C(=O)N2CCN(C)C)cc(OC)c1OC (centres undefined) | 2.01%
51 | O=C(COC(=O)[C@H](Cc1ccccc1)NC(=O)c1cccs1)Nc1cc(F)ccc1F | 4.42%
52 | CCN(CC)CCCC(C)n1c2nc(=O)[nH]c(=O)c-2nc2cc(Cl)ccc21 (centres undefined) | 38.8% (active)
53 | O=C(COC(=O)/C(=C/c1cccs1)c1cccs1)NCc1ccccc1Cl | 9.84%
54 | CCCCNC(=O)N(O)C1N(/N=C/c2ccccc2O)C(=S)SC1(C)C (centres undefined) | 12%
55 | O=C(O)C(c1ccccc1)N1C(=O)/C(=C\c2ccc(-c3cccc(Cl)c3)o2)SC1=S (centres undefined) | 40.3% (active)
56 | CCC(C)NC(=O)C1c2ccccc2Oc2ccccc21 (centres undefined) | -4.35%
57 | COC(=O)CNc1nc(Cl)nc(N2CCC(C)CC2)n1 | -3.76%
58 | O=C(Nc1ccc(F)cc1)c1cccnc1N1CCOCC1 | -2.86%
59 | O=C1NCC(Nc2ccccc2)C(=O)N1 (centres undefined) | 7.66%
60 | NNC(=O)C1CC(O)CN1S(=O)(=O)c1ccc(Cl)cc1 (centres undefined) | -7.58%
61 | COc1cc(C(=O)NCC2(c3ccccc3)CCCC2)ccc1OC(C)C | 174% (active)
62 | COc1cccc(/C=C/C(=O)OCC(=O)N2CCN(c3ccccc3)CC2)c1 | 1.44%
63 | CCCNC(=O)CCc1c(C)nc2c(c(C)nn2-c2ccc(C)cc2)c1C | -8.03%
64 | Cc1ccc(NC(=O)C(=O)NCC2CCN(C(=O)c3cccc([N+](=O)[O-])c3)CC2)cc1 | 3.36%
65 | O=C(COC(=O)c1ccco1)NCc1ccc(Cl)cc1 | 24.3%
66 | Cc1ccc(-c2nn(-c3ccc(F)cc3)cc2C(=O)NCC(c2cccs2)N2CCOCC2)cc1 (centres undefined) | 3.21%
67 | CCc1nnc(SCc2cccc(F)c2)nc1CC | 0.34%
68 | CC1CCc2c(sc3c2C2=NS(=O)(=O)CCN2C=N3)C1 (centres undefined) | 0.66%
69 | O=C1CCc2cc(S(=O)(=O)N3CCC(C(=O)NCc4ccccc4Cl)CC3)ccc2N1 | 7.4%

Row | SMILES | inhibition
70 | Cc1c2cn[nH]c(=O)c2c(C)n1Cc1ccc(F)cc1 | -4.15%
71 | O=C(NCCC(=O)N1O[C@@H]2C=C[C@H]1C2)OCC1c2ccccc2-c2ccccc21 | 2.94%
72 | CCOc1ccc2nc(/N=C/c3nc(-c4ccccc4)oc3O)sc2c1 | 2.86%
73 | O=C(COC(=O)CCOc1ccccc1)Nc1cc(S(=O)(=O)N2CCCCC2)ccc1Cl | -0.76%
74 | O=C(COC(=O)/C=C/c1ccc(Br)o1)Nc1cccc(S(=O)(=O)N2CCOCC2)c1 | 42% (active)
75 | NS(=O)(=O)c1ccc(NC(=O)COC(=O)c2c3c(nc4ccccc24)/C(=C\c2ccc4c(c2)OCO4)CCC3)cc1 | -39.4%
76 | Cc1cc(F)ccc1NC(=O)C(C)n1c2ccccc2c2nc(=O)cc(C)n21 (centres undefined) | -0.36%
77 | CC(=O)Nc1ccc(NC(=O)COC(=O)c2ccccc2C(=O)c2ccccc2)cc1 | 32.1% (active)
78 | NC(=O)c1ccc(NC(=O)COC(=O)c2ccc([N+](=O)[O-])cc2)cc1 | 0.64%
79 | COc1ccc(OC)c(-c2csc(-c3cccs3)n2)c1 | 5.06%
80 | CC(=O)Nc1ccc(N2C(=O)CCC2=O)cc1C | -0.05%
81 | CC(C)(C)c1ccc(Cn2nnc3c(=O)[nH]c(C4CCCN(C(=O)c5ccco5)C4)nc32)cc1 (centres undefined) | -1.16%
82 | COC(=O)C1CCN(C(=O)c2ccc3oc(Cc4ccc(Cl)cc4)nc3c2)CC1 | -2.24%
83 | N#Cc1ccc(N2Cc3ccccc3/C2=N/C(=O)Nc2ccc(Cl)cc2)cc1 | -0.92%
84 | C=CCOCCN(C)C1=NS(=O)(=O)c2ccccc21 | -9.33%
85 | COc1cccc(NC(=O)COc2cc(C)cc3oc(=O)cc(C)c23)c1 | -3.3%
86 | O=C(COC(=O)C12CC3CC(CC(O)(C3)C1)C2)NC12CC3CC(CC(C3)C1)C2 | 75.8% (active)
87 | O=C(CSc1nnc(COc2ccc(Cl)cc2)n1Cc1ccco1)N1CCNC1=O | 6.03%
88 | COc1ccc(C(=O)OCC(=O)Nc2cccc(C(C)=O)c2)cc1OC | 81.3% (active)
89 | COc1ccc(S(=O)(=O)N2CCC(C(=O)N3CCCC3)CC2)cc1C | -0.54%
